Measurements from PubChem BioAssay AID1159580 (chemical genetic matrix, 2015).
“And” between values parts separate entries of the source, which are not always exact repeats. Equal entries are not always repeated. The campaign covered roughly 5,500 compounds. About 2,000 (36%) were called active. Roughly 18% stayed inconclusive and do not appear here. Rule as the data show it: active = normalized growth mostly below about 0.91 (no sharp cut-off); inconclusive = no clear call, values can overlap the other calls; inactive = mostly above about 0.92. Some of the results follow.

Experiment: chemical genetic growth profiling, strain panel (AID 1159580);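 also: tested at 20 µM; growth read once vehicle control cultures reached saturation at 30 °C; 1 = growth at the plate median or of vehicle wells; lower values mean less growth of the strain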
Settings: S. cerevisiae deletion strains, growth OD

Measured: normalized growth

CN1CCCN=C1COC(=O)C(O)(c1ccccc1)C1CCCCC1 (stereo unspecified)
inactive: locus YAL013W, strain DEP1, hits give low values 1.01 | locus YAL021C, strain ccr4, hits give low values 1 | locus YAL026C, strain drs2, hits give low values 0.993 | locus YAL030W, strain snc1, hits give low values 0.996 | locus YBL061C, strain skt5, hits give low values 0.987 | locus YBR009C, strain hhf1, hits give low values 0.994 | locus YBR021W, strain FUR4, hits give low values 1.03 | locus YBR023C, strain chs3, hits give low values 0.987 | locus YBR171W, strain sec66, hits give low values 0.993 | locus YBR229C, strain ROT2, hits give low values 1.01 | locus YBR231C, strain swc5, hits give low values 1 | locus YBR279W, strain paf1, hits give low values 0.993 | locus YCL011C, strain gbp2, hits give low values 1 | locus YCL016C, strain dcc1, hits give low values 0.991 | locus YCL029C, strain bik1, hits give low values 0.99 | locus YCL061C, strain MRC1, hits give low values 0.994 | locus YCL069W, strain vba3, hits give low values 0.997 | locus YCR088W, strain abp1, hits give low values 0.997 | locus YDL005C, strain med2, hits give low values 0.98 | locus YDL035C, strain GPR1, hits give low values 1 | locus YDL040C, strain nat1, hits give low values 0.998 | locus YDL074C, strain BRE1, hits give low values 1.01 | locus YDL101C, strain DUN1, hits give low values 1.01 | locus YDL134C, strain PPH21, hits give low values 1.02 | locus YDL185W, strain tfp1, hits give low values 1 | locus YDL192W, strain arf1, hits give low values 0.999 | locus YDR001C, strain nth1, hits give low values 0.995 | locus YDR069C, strain doa4, hits give low values 0.99 | locus YDR101C, strain arx1, hits give low values 0.968 | locus YDR137W, strain rgp1, hits give low values 0.99 | locus YDR150W, strain NUM1, hits give low values 1.01 | locus YDR159W, strain sac3, hits give low values 1 | locus YDR162C, strain NBP2, hits give low values 1 | locus YDR195W, strain ref2 0.993 | locus YDR297W, strain sur2, hits give low values 1 | locus YDR318W, strain mcm21, hits give low values 0.983 | locus YDR334W, strain swr1, hits give low values 0.989 | locus YDR335W, strain msn5, hits give low values 0.997 | locus YDR388W, hits give low values 0.989 | locus YDR392W, strain spt3, hits give low values 1 | locus YDR502C, strain sam2, hits give low values 0.994 | locus YEL003W, strain gim4, hits give low values 0.997 | locus YEL037C, strain rad23, hits give low values 0.991 | locus YEL061C, strain CIN8 (second series), hits give low values 0.999 | locus YEL061C, strain CIN8, hits give low values 1.01 | locus YER015W, strain faa2, hits give low values 0.978 | locus YER016W, strain bim1, hits give low values 0.994 | locus YER110C, hits give low values 0.991 | locus YER111C, strain swi4, hits give low values 0.995 | locus YER155C, strain BEM2 (second series), hits give low values 1.01 | locus YER155C, strain BEM2, hits give low values 1.03 | locus YER167W, strain BCK2, hits give low values 1.01 | locus YFR010W, strain ubp6, hits give low values 1.01 | locus YGL078C, strain dbp3, hits give low values 0.987 | locus YGL086W, strain mad1, hits give low values 0.992 | locus YGL167C, strain pmr1, hits give low values 0.987 | locus YGL173C, strain kem1, hits give low values 0.987 | locus YGL227W, strain vid30, hits give low values 0.993 | locus YGL240W, strain doc1, hits give low values 1 | locus YGL248W, strain PDE1, hits give low values 1.01 | locus YGL253W, strain hxk2, hits give low values 0.998 | locus YGR078C, strain PAC10, hits give low values 0.991 | locus YGR135W, strain pre9, hits give low values 0.978 | locus YGR229C, strain SMI1, hits give low values 0.99 | locus YGR252W, strain gcn5, hits give low values 1.05 | locus YHR013C, strain ard1, hits give low values 0.981 | locus YHR027C, strain rpn1, hits give low values 0.991 | locus YHR030C, strain SLT2, hits give low values 1.01 and 0.997 | locus YHR079C, strain IRE1 (second series), hits give low values 0.988 | locus YHR079C, strain IRE1, hits give low values 1.01 | locus YHR094C, strain hxt1, hits give low values 0.985 | locus YHR129C, strain ARP1, hits give low values 1.02 | locus YHR142W, strain chs7, hits give low values 0.998 | locus YHR200W, strain rpn10, hits give low values 0.993 | locus YIL066C, strain RNR3, hits give low values 1 | locus YIL073C, strain SPO22, hits give low values 0.999 | locus YIL125W, strain kgd1, hits give low values 0.998 | locus YIR030C, strain dcg1, hits give low values 0.985 | locus YJL092W, strain hpr5, hits give low values 0.997 | locus YJL095W, strain BCK1 (second series), hits give low values 0.998 | locus YJL095W, strain BCK1, hits give low values 1 and 1.01 | locus YJL115W, strain asf1, hits give low values 0.986 | locus YJL129C, strain trk1, hits give low values 1.02 | locus YJL134W, strain LCB3, hits give low values 1.01 | locus YJL154C, strain vps35, hits give low values 0.996 | locus YJL166W, strain qcr8, hits give low values 0.99 | locus YJL168C, strain set2, hits give low values 0.992 | locus YJL187C, strain SWE1 (second series), hits give low values 1.01 | locus YJL187C, strain SWE1, hits give low values 0.999 | locus YJR043C, strain POL32, hits give low values 1 | locus YJR066W, strain TOR1, hits give low values 0.952
